High-throughput results from PubChem.
RECQ1 helicase – qHTS Assay for Inhibitors of RecQ-Like Dna Helicase 1 (RECQ1); ATP-dependent DNA helicase Q1 (Homo sapiens), P46063; RECQ1 DNA unwinding, red fluorescence kinetic read; Potency, µM (series often up to 57.3 µM), for the others: top-dose activity, negative = inhibition, most hits filed as inhibitors; 240,000 compounds, 0.54% hits; AID 2549, 2010;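 note: potency is the fitted concentration of half-maximal effect; plate controls were vehicle for no effect and no enzyme for full effect; nearly all actives have a fitted effect of over 30% in size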
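RECQ1T1 50 nM; forked duplex (20 bp + 30-nt ss tails) 200 nM, ATP 2 mM final; pH 8.0, 2 mM MgCl2, 2.5 ug/ml poly(dI-dC); 15 min compound preincubation; discontinuous kinetic read over 2 h at RT.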
FEN1 inhibitor – qHTS Assay for the Inhibitors of Human Flap endonuclease 1 (FEN1); P39748; Recombinant FEN1 flap cleavage, fluorescence, 15 min; Potency, µM (doses to about 114 µM), for inactives: at the top dose activity change, negative = inhibition, actives largely listed as inhibitors; 390,000 compounds, 0.35% hits; AID 588795, 2011; note: potency is the fitted concentration of half-maximal effect; nearly all actives have a fitted effect of over 65% in size
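With each library titrated from low to high concentration, compounds met 10 nM FEN1 for 15 min at room temperature before 50 nM substrate was added; readings at 0 and 15 min fed four-parameter Hill curve fits.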
BLM inh – qHTS Assay for Inhibitors of Bloom's syndrome helicase (BLM). RecQ-like DNA helicase BLM (Homo sapiens), P54132. recombinant BLM DNA unwinding, fluorescence dequenching. Potency, µM (doses to about 56.1 µM), for the others: top-dose activity change, negative = inhibition, usual class: inhibitors. 350,000 compounds, 0.2% hits;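 note: potency is the fitted concentration of half-maximal effect; plate controls were vehicle for no effect and no enzyme for full effect; nearly all actives have a fitted effect of over 35% in size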
GCN5L2 inh – qHTS Assay for Inhibitors of GCN5L2; Histone acetyltransferase KAT2A (Homo sapiens), Q92830; GCN5L2 HAT assay, ThioGlo1 CoA-SH fluorescence; Potency, µM (top dose mostly 58.9 µM), for the others: at the top dose activity change, negative = inhibition, actives largely listed as inhibitors; 390,000 compounds, 0.21% hits; note: potency is the fitted concentration of half-maximal effect
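Preincubate 20nM GCN5L2 with compound 15 min, RT → add 50uM ThioGlo1 + 75uM H3(1-25) + 70uM acetyl-CoA → read fluorescence 0 and 20 min. Primary qHTS; fluorescent artifacts likely.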
PI5P4Ka inh – qHTS for Inhibitors of phosphatidylinositol 5-phosphate 4-kinase (PI5P4K); PI5P4Kalpha enzyme, ADP-Glo luminescence, 60 min; hits give low values; AID 652105, 2013; 330,000 compounds, 1.2% hits; max response, %; active = max response of -50% or lower; inconclusive = between -30% and -50%; inactive = -30% or higher; note: value at the top dose of about 77 µM
Target sequence (P48426 whole entry, looked up): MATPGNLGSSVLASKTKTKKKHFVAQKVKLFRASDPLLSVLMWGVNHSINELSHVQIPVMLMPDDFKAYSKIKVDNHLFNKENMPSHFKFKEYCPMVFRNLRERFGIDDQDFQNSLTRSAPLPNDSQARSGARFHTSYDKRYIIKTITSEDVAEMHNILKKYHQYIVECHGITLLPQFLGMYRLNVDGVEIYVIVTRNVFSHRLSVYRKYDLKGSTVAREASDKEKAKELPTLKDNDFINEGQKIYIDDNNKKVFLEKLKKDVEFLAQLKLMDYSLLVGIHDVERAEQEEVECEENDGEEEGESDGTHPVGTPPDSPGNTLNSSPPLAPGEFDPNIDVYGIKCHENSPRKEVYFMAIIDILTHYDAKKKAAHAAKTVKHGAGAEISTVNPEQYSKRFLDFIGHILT
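Quantitative HTS of the MLSMR library against PI5P4Kalpha with substrate. ATP added last at 5 microM final; room temperature, 60 minutes. Remaining ATP depleted, ADP converted and read as luminescence.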
APEX1 inh – qHTS Assay for Inhibitors of the Human Apurinic/apyrimidinic Endonuclease 1 (APE1); DNA repair nuclease/redox regulator APEX1 (Homo sapiens), P27695; recombinant APE1, TAMRA/BHQ-2 abasic DNA cleavage fluorescence; Potency, µM (highest dose often 65.8 µM), inactives show top-dose activity change, negative = inhibition, actives largely listed as inhibitors; 350,000 compounds, 0.35% hits; AID 2517, 2012;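 note: potency is the fitted concentration of half-maximal effect; plate controls were vehicle for no effect and reference inhibitor for full effect; nearly all actives have a fitted effect of over 55% in size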
Target sequence (P27695 whole entry, looked up): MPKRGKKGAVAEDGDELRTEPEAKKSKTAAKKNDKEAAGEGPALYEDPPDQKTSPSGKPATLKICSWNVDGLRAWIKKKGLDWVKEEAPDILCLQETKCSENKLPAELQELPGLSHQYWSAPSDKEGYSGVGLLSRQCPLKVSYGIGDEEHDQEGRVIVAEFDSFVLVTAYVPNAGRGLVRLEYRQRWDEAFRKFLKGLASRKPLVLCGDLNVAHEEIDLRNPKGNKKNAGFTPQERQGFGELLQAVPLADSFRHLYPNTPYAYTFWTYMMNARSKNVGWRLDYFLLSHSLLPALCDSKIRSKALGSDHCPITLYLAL
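APE1 at 0.75 nM preincubated 15 min at room temperature with compound. Reaction then started with 50 nM double-stranded THF-abasic substrate labelled with TAMRA/BHQ-2, and 525/598 nm fluorescence read kinetically. Activity taken as third-minus-first read difference, normalized to DMSO and NSC13755 controls.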
* = called active by the depositor; i = inactive; u = inconclusive; x = not tested or not shown; ! = a repeat was not active; [ ] = dose if it differs, or a comment. Shown are actives, neighbours in structure and some others; about 1.5% of the full set was active somewhere. Unless noted, calls come from the whole dose curve; as a rule, active = well fitted curve in the direction sought with a large enough effect; inconclusive = small, poorly fitted or top-dose-only effect, or another doubt; inactive = no such curve, though single readings can be large; an effect the other way counts as inactive or inconclusive. Unless noted, % is set by controls: 0 for no effect and ±100 for the full control effect.

SMILES	RECQ1 helicase	FEN1 inhibitor	BLM inh	GCN5L2 inh	PI5P4Ka inh	APEX1 inh
COc1ccc2[nH]c(=O)c(CN(C3CCCCC3)C(c3nnnn3Cc3ccco3)C(C)C)cc2c1 (stereo not drawn)	28µM*	-6%	-20%	-24%	-67*	-1%
O=c1cc2oc3cc(O)c(O)cc3c(-c3ccccc3O)c-2cc1O	3.5µM*	22µM*	6.3µM*	u	-88*	0.89µM*
N#Cc1no[n+]([O-])c1-c1ccccc1	x	x	x	x	x	11%
Cc1cccc(-n2c(=O)c(C#N)cc3c(=O)n4ccccc4nc32)c1	4%	1%	-11%	-18%	8	5%
CC(C)CCNC(=O)NC(=O)COC(=O)/C=C/c1cc(Br)ccc1F	-2%	3%	1%	-6%	-62*	1%
CCCN1CNc2c(c(=O)[nH]c(=S)n2CCC(C)C)C1	x	-5%	x	x	x	x
CSCC[C@H](NC(=O)[C@H](CC(C)C)NC(=O)CNC(=O)[C@H](Cc1ccc(O)cc1)NC(=O)[C@H](Cc1ccccc1)NC(=O)[C@H](CCCCN)NC(=O)[C@H](CC(N)=O)NC(=O)[C@@H]1CCCN1C(=O)[C@H](CC(=O)O)NC(=O)[C@H](C)NC(=O)[C@@H]1CCC(=O)N1)C(N)=O	0%	x	4%	0%	x	10%
COC/C=C/C1=CC2=CC(=O)C(C)(OC(=O)c3cnc4ccccc4n3)C(=O)C2=CN1c1ccc(CO)cc1 (stereo not drawn)	-21%[11.5 µM]	x	13µM*!	u	x	11µM*!
O=C(c1coc(=O)c(Br)c1)N1CCCc2ccccc21	35µM*	u	u	-17%	u	u
COc1ccccc1/C=C/c1nc2ccccc2[nH]1	x	-17%	x	x	x	x
CC[C@]1(O)C[C@H]2CN(CCc3c([nH]c4ccccc34)[C@@](C(=O)OC)(c3cc4c(cc3OC)N(C=O)[C@H]3[C@@](O)(C(=O)OC)[C@H](OC(C)=O)[C@]5(CC)C=CCN6CC[C@]43[C@@H]65)C2)C1	x	-7%	3%	-13%	x	x
CC(=O)c1ccc(-n2c(CCC(=O)O)ccc2-c2cccs2)cc1	-3%	10%	-7%	-7%	x	-5%
Cc1[nH][nH]c(=O)c1C(c1ccc(-c2cccc(C(=O)O)c2)o1)c1c(C)[nH][nH]c1=O	u	-18%	-1%	0%	u	18µM*
CC(=O)OCC(NC(=O)C1CCCN1C(=O)OC(C)(C)C)C1OC(n2ccc(=O)[nH]c2=O)C(OC(C)=O)C1OC(C)=O (stereo not drawn)	-5%	-9%	0%	x	x	1%
[O-][n+]1cccc2cccc(O)c21	x	u	x	x	-1	x
O=[N+]([O-])c1ccc(CSc2ncnc3c2ncn3C2OC(CO)C(O)C2O)cc1 (stereo not drawn)	i	x	x	x	x	-4%
O=C(O)c1ccc(O)cc1O	-2%	20%	x	-9%	0	20%
COc1cc2nc(N3CCCN(C)CC3)nc(NC3CCOCC3)c2cc1OC	x	-18%	x	x	x	x
c1ccc(-c2nc(-c3cnc4ccccc4n3)cs2)cc1	x	-3%	x	x	x	x
Cc1ccc(/C=C/C(=O)O)cc1S(=O)(=O)N(CCO)CCO	-3%	-1%	-1%	-5%	-59*	12%
COc1ccc(OC)c(/C=N/c2oc(-c3ccco3)c(-c3ccco3)c2C#N)c1	u	-13%	-4%	-22%	-79*	u
O=C(O)c1c2cc(Br)ccc2nc2[nH]c(=O)[nH]c(=O)c12	x	-4%	x	x	-11	x
COc1cccc(Nc2nc3ccccc3nc2NS(=O)(=O)c2cccs2)c1	-9%	-5%	-6%	-5%	-2	-4%
O=C(Nc1nc(-c2ccccn2)cs1)Nc1ccc(F)cc1F	x	-13%	-8%	-11%	-17	24%
CCc1cc(CNC(=O)c2ccc(OC3CCN(CCc4ccccc4)CC3)cc2)on1	x	14%	-6%	-2%	-21	12µM*
SMILES	RECQ1 helicase	FEN1 inhibitor	BLM inh	GCN5L2 inh	PI5P4Ka inh	APEX1 inh
Clc1cccc(Cc2c(-c3ccco3)nc3ccc(Cl)cn23)c1	x	x	x	x	-65*	x
Cc1ccc2nc(Cl)c(/C=N/Nc3ccc(C(=O)O)cc3)cc2c1	-5%	45µM*	-6%	-19%	-16	u
CN1C(=O)/C(=C/c2ccc(O)c([N+](=O)[O-])c2)NC1=S	-2%	4%	-9%	-2%	-56*	4%
O=C(O)Cc1c(Cl)ccc(Cl)c1Cl	6%	x	-8%	-25%	x	-4%
C=CCn1c(SCc2nc3sc(C(=O)O)c(C)c3c(=O)[nH]2)nnc1-c1ccccc1	i	-12%	-10%	-5%	-67*	15%
COc1cc2c(NC3CCN(C)CC3)nc(N3CCCN(C)CC3)nc2cc1OCCCN1CCCC1	x	10µM*	x	x	x	x
CCn1c2ccccc2c2nnc(N3CCN(c4ccc(OC)cc4)CC3)nc21	x	19%	-7%	-16%	x	x
Nc1ccc(/C=C/c2ccc(N)cc2S(=O)(=O)O)c(S(=O)(=O)O)c1	x	x	52%	13µM*	x	x
COc1ccc(Cl)cc1NC(=O)c1c(NCc2sccc2C)sc2c1CCCC2	x	79µM*	0%	u	x	x
O=C(O)CSc1nnc(CNc2cccc(C(F)(F)F)c2)n1Cc1ccco1	-8%	7%	-8%	-1%	-71*	12%
COC(=O)c1ccc2c(c1)C(C)(C)C(/C=C/c1ccc(O)cc1)=[N+]2C	13µM*	45µM*	-1%	-26%	x	u
Cc1cc(O)c2c(c1O)C(=O)C(O)=C(O)C2=O	10µM*	x	-28%	x	x	6.3µM*
CCOC(=O)C(C(=O)c1ccccc1)[C@H](CCc1ccccc1)NC(=O)OC (stereo partly drawn)	i	x	2%	x	x	3%
N#Cc1c(N2CCN(c3ccc(F)cc3)CC2)nc(N)c2c(N)nc3c(c12)CC(=O)N3C1CC1	-4%	-11%	-18%	-6%	-50*	2%
O=C(O)c1cccc(-c2noc(-c3ccccc3F)n2)c1	x	x	2%	-4%	x	x
CCCN1CNc2c(c(=O)[nH]c(=S)n2CCc2ccc(Cl)cc2)C1	x	3%	x	x	x	x
NCC(O)c1ccc(O)c(O)c1 (stereo not drawn)	-11%	1%	u	-5%	4	0.35µM*
Cc1ccc(S(=O)(=O)NN2C(=O)/C(=C/c3ccc(C(=O)O)cc3)SC2=S)cc1	x	50µM*	-2%	1%	-57*	1%
O=C1NC(=O)/C(=C/c2ccccc2Oc2ccc(Cl)cc2)S1	-1%	-22%	-3%	-6%	-5	-3%
